High-throughput results (PubChem BioAssay)
The list is not random: actives were taken first. Their share in the collection is about 18%.
TDP1 inh: inhibitors of human tyrosyl-DNA phosphodiesterase TDP1. AID 485290. hit rate 0.28% among 350,000. recombinant TDP1, AlphaScreen DNA substrate cleavage. Q9NUW8. Potency, µM (titrated, usually from 130 µM), without a hit: at the highest dose activity change, negative = inhibition, usual class: inhibitors; further: potency means the concentration at half of the fitted maximal effect; on the % scale 0 is the no-effect control and ±100 the full control effect; nearly all actives have a fitted effect of over 40% in size
Target sequence (Q9NUW8 whole entry, looked up): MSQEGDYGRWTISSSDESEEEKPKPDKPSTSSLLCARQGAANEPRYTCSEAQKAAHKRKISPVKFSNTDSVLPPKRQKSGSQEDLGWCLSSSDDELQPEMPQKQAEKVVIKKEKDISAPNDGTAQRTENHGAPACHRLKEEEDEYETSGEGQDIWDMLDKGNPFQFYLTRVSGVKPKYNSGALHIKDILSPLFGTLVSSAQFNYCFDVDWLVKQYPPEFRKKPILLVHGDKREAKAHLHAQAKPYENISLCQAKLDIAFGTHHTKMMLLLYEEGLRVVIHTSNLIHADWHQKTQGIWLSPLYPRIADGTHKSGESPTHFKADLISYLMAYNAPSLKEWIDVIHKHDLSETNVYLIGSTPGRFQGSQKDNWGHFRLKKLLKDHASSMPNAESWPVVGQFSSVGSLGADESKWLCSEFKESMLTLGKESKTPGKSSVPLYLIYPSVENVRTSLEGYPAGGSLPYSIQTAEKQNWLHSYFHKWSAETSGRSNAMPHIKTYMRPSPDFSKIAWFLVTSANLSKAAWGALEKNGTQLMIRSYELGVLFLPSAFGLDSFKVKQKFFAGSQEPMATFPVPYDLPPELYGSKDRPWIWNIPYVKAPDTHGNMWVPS
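Signal: AlphaScreen proximity between streptavidin donor and anti-FITC acceptor beads on intact substrate. Reaction: Tdp1 1 nM, substrate 15 nM final, 5 min RT after 15 min compound preincubation.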
TDP1 cell noCPT: qHTS for Inhibitors of human tyrosyl-DNA phosphodiesterase 1 (TDP1): qHTS in cells in absence of CPT | DT40 Tdp1-/- hTDP1 cells, no CPT, ATP luminescence, 48 h | Potency, µM (series often up to 46.2 µM), for the others: at the highest dose activity change, negative = growth inhibition, hits mostly inhibitors | hit rate 15% among 420,000; further: potency means the concentration at half of the fitted maximal effect; on the % scale 0 is the no-effect control and ±100 the full control effect; nearly all actives have a fitted effect of over 55% in size
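Luminescent ATP content (CellTiter-Glo) served as the growth readout. Knockout chicken DT40 cells expressing human TDP1 were exposed to compounds without camptothecin for a minimum 48 hr at 37 °C.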
DT40 TDP1 CPT: DT40-hTDP1 cell growth loss with CPT. Potency, µM (titrated, usually from 46.2 µM), without a hit: at the highest dose activity change, negative = growth inhibition, hits mostly inhibitors. chicken DT40 Tdp1-/-;hTDP1 cells + 20 nM CPT, ATP luminescence, 48 h. hit rate 12% among 420,000; further: potency means the concentration at half of the fitted maximal effect; on the % scale 0 is the no-effect control and ±100 the full control effect; nearly all actives have a fitted effect of over 55% in size
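Chicken DT40 Tdp1-/- cells stably complemented with human TDP1 were seeded at 400 cells/well in medium containing 20 nM camptothecin, exposed to pin-transferred compounds, and grown at 37 °C for at least 48 hr. Viability was read as ATP luminescence.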
HepG2 viability: HepG2 cytotoxicity, counter-screen for TGF-b inhibitors; HepG2 CAGA-GFP viability, ATP luminescence, 18 h; Potency, µM (doses to about 46.1 µM), without a hit: at the highest dose activity change, negative = cytotoxicity, most hits filed as cytotoxic; hit rate 0.76% among 410,000; AID 588856; further: potency means the concentration at half of the fitted maximal effect
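CellTiter-Glo luminescence gave cytotoxicity after 18 hours at 37 degrees C. The cells were HepG2 CAGA-GFP in 1% FBS DMEM, stimulated with 500 pg/mL TGF-beta after compound addition. %Activity was normalised to no-cell wells (complete cell-killing) and DMSO (no toxicity), and curves were fitted and classified.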
IL-1B inflam inh: inflammasome signaling inhibition, IL-1 beta readout; activity change, % at 57.5 µM; THP-1 LPS/ATP IL-1B secretion, AlphaLISA, 16 h; stronger effect = lower value; hit rate 4.7% among 360,000; in the data active means activity change below about -50%; inconclusive means mostly about -30% to -49%; further: on the % scale 0 is the no-effect control and ±100 the full control effect
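THP-1 cells pretreated 1 hr with compounds (up to 57.5 uM final), then stimulated with LPS (250 ng/mL final) plus ATP (1.25 mM final); secreted IL-1B measured by AlphaLISA after 16 hr, decreased signal indicating inhibition.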
TGFb inhibitor: inhibitors of TGF-b signaling; HepG2 CAGA-GFP TGF-b/SMAD3 reporter, GFP fluorescence, 18 h; TGF-beta stimulated, 500 pg/mL final; hit rate 1.2% among 410,000; Potency, µM (doses to about 46.1 µM), for the others: at the top dose activity, negative = inhibition, usual class: inhibitors; further: potency means the concentration at half of the fitted maximal effect; on the % scale 0 is the no-effect control and ±100 the full control effect; nearly all actives have a fitted effect of over 65% in size
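HEPG2 CAGA-GFP, 1000 cells/well; 2 h settle, 37 C; cpd via pin tool; TGF-b 500 pg/mL final; 18 h, 37 C; GFP imaging ex488/em500-530; %Activity normalised to -TGF-b and +DMSO controls; CRC fit, curve class.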
Numbers without * were called inactive; ? = inconclusive; / = not tested or not shown. Unless noted, the call rests on the fitted dose curve; in most records, active means well fitted curve in the direction sought with a large enough effect; inconclusive means small, poorly fitted or top-dose-only effect, or another doubt; inactive means no such curve, though single readings can be large; an effect the other way counts as inactive or inconclusive.

SMILES	TDP1 inh	TDP1 cell noCPT	DT40 TDP1 CPT	HepG2 viability	IL-1B inflam inh	TGFb inhibitor
O=C(CCc1nnc2ccc(NCc3ccccc3Cl)nn12)NC1CCCCC1	0%	27%	4%	6%	25	-20%
COCCNC(=O)c1cc(-c2ccccc2)sc1N	/	?	?	/	-11	/
CCOc1ccc2nc(N/C(N)=N/C(=S)Nc3ccc(C)c(C)c3)nc(C)c2c1	-3%	-45%	-83%	0%	-14	-3%
CC/C(=N\NS(C)(=O)=O)c1ccccc1	2%	-1%	-3%	0%	-3	0%
CCc1ccc(C2c3c(oc4ccc(C)cc4c3=O)C(=O)N2c2nc(C)c(C)s2)cc1 (centres undefined)	-1%	-17%	-21%	-72%	/	8%
CC(=O)c1cccc(NC(=O)c2sc3nc4n(c(=O)c3c2C)CCCC4)c1	2%	-5%	?	2%	-16	18%
CC1(C)Cc2ccccc2-c2n[nH]c(=S)n21	2%	23µM*	?	-13%	2	7%
CC(C)COC(=O)N1CC(O)CC1C(=O)O (centres undefined)	6%	-3%	-6%	-7%	14	-3%
CCCNC(=O)C(Cc1ccc(Cl)cc1)NC(=O)c1ccc(C#N)cc1 (centres undefined)	-1%	?	-3%	0%	14	-4%
CC(C)C(=O)Nc1ncc(Cc2ccccc2Cl)s1	0%	1%	20%	-18%	5	0%
COC(=O)c1c(-c2ccccc2)csc1NC(=O)c1c(-c2ccccc2)noc1C	-2%	?	-17%	-10%	-23	?
COc1cccc(/C=C/C(=O)OCC(=O)Nc2ccc(N3CCOCC3)cc2)c1OC	4%	8%	7%	1%	27	?
COc1ccc(NC(=S)/N=C(\N)Nc2nc(C)c3ccc(C)cc3n2)cc1	5%	?	18µM*	-14%	0	-4%
O=c1c2ccccc2nc(COc2ccccc2)n1/N=C/c1ccc(O)c(O)c1	6%	10µM*	15µM*	-35%	-27	-31%
c1ccc(-c2cncnc2)cc1	-1%	2%	-6%	-24%	41	-4%
CSc1nc2sc3c(c2c(=O)n1C1CCCCC1)CCN(C)C3	1%	?	-9%	-25%	-4	2%
O=C(COC(=O)c1cccc(OC(F)F)c1)Nc1ncccn1	45µM*	-11%	12%	-23%	23	-5%
Cc1ccccc1C(=O)N1CCN(c2ccc(NC(=O)c3cccc(OC(C)C)c3)cc2)CC1	6%	3.3µM*	3.7µM*	25%	-1	-1%
O=C(NCCC(=O)N1CCc2ccccc21)c1ccccc1Cl	9%	-3%	12%	14%	-3	3%
COc1cccc(-c2cnc(C(O)c3ccc(CN4CCCC4)cc3)[nH]2)c1 (centres undefined)	/	-10%	2%	6%	4	-6%
O=C(Nc1ccc(S(=O)(=O)NCc2cccnc2)cc1)c1ccccc1Cl	3%	10µM*	13µM*	2%	2	-8%
COc1ccc([C@H]2N[C@]3(CCCN(Cc4ccc(C(F)(F)F)cc4)C3=O)[C@H]3C(=O)N(C)C(=O)[C@@H]23)cc1	/	?	?	0%	22	-1%
COc1ccc(-c2noc(CC(=O)Nc3cc(OC)ccc3OC)n2)cc1	-5%	16µM*	23µM*	-18%	/	13%
Cc1noc2ncnc(Sc3c(Cl)cccc3Cl)c12	-2%	16µM*	18µM*	11µM*	-115*	?
